AddAB inh: less growth of phage-infected E. coli with AddAB | E. coli expressing H. pylori AddAB, absorbance growth | AID 435030 | inhibition, % at 11.9 µM | 330,000 compounds, 0.29% hits; in the data active = inhibition above about 12%;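 note: 0% = vehicle wells of infected cells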
E coli growth-1: counter-screen for AddAB inhibitors: E. coli growth inhibition; E. coli V3065 growth, OD600 absorbance, 18 h; inhibition, % at 11.9 µM; 330,000 compounds, 0.27% hits; AID 449728;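 active = inhibition above the campaign's mean inhibition across all tested compounds plus 3 SD, cut at about 9.9% in these data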;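 note: uninfected addAB+ strain grown without phage in ampicillin broth; 0% = DMSO wells and 100% = ciprofloxacin 0.95 µg/ml wells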
E coli growth-2: E. coli growth inhibition; Escherichia coli growth, OD600, 23 h; stronger effect = lower value; OD600 absorbance (test concentration not listed); 330,000 compounds, 0.21% hits;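 active = OD600 absorbance below the run mean of sample wells minus 3.6 SD, in any replicate, cut at about 0.56 in these data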
phage Ecoli inh: E. coli growth loss with phage present; growth absorbance; 360,000 compounds, 0.26% hits; AID 651602; inhibition, % at 11.9 µM; in the data active = inhibition above about 11%
Tat export inh: inhibitors of E. coli Tat protein transport | inhibition, % at 10 µM | 340,000 compounds, 0.036% hits | E. coli MC4100 TorA-mCherry Tat export, fluorescence;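 active = mean replicate inhibition at least 50% and at least half of replicates individually reaching 50%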;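 note: exported cargo escapes ClpAP degradation while cytoplasmic cargo is degraded and loses fluorescence; 0% = median of neutral control wells and 100% = median of NaSCN control wells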
* hit, by the source's call; . = not tested or not shown. Compounds with a hit are over-represented: about 0.5% of the library has one in this group of screens.

SMILES	AddAB inh	E coli growth-1	E coli growth-2	phage Ecoli inh	Tat export inh
CCC1S/C(=N/N=Cc2cccs2)NC1=O (stereo not given)	.	.	0.74	.	.
CC1(CC(=O)NN=Cc2cc(Br)c(O)cc2O)OCCO1	.	.	0.64	.	.
CCn1cc(C(=O)NC2CCCCC2C)c(=O)c2ccc(C)nc21 (stereo not given)	7	2	0.059*	2	2
NCCOc1ccc(C23CC4CC(CC(C4)C2)C3)cc1	-2	0	0.47*	4	8
C/C(C=NNC(=O)Cn1cncn1)=C/c1ccc(C(C)C)cc1	.	.	0.72	.	.
CCOc1ccc(-n2c(C)cc(C=NNC(=O)C(N)=O)c2C)cc1	.	.	0.68	.	.
CCOC(=O)N1CCC(N2C(=O)c3ccccc3C2Nc2cc(C(=O)OC)cc(C(=O)OC)c2)CC1 (stereo not given)	3	1	0.77	100*	4
O=C(NN=C/C=C/c1ccccc1)NC1CCCCC1	.	.	0.64	.	.
CN1CCN(C2=Cc3cc(Cl)ccc3Sc3cc(F)ccc32)CC1	1	-2	0.36*	3	-2
O=C(NCc1nc2ccccc2[nH]1)c1cccc(S(=O)(=O)N2CCCC2)c1	10	10*	0.66	8	-10
O=[N+]([O-])c1cccc(SSc2cccc([N+](=O)[O-])c2)c1	.	.	0.54*	2	3
O=C1C2C(c3cccc(C=Cc4ccccc4)c3)CC=CC2C(c2ccc(C(F)(F)F)cc2)N1Cc1ccccc1 (stereo not given)	.	.	0.67	.	.
CC(=O)NCc1ccc(C(=O)CCl)s1	3	-3	0.49*	4	-26
Cc1ccc(NC(=S)NCc2cccnc2)cc1	4	4	0.67	5	-4
NC(C(=O)NC1C(=O)N2C(C(=O)O)=C(Cl)CSC12)c1ccccc1 (stereo not given)	.	.	0.06*	.	.
Fc1ccc2[nH]c3c(NCc4ccccc4)ncnc3c2c1	5	7	0.45*	9	-2
CCCOc1ccc(C2=CC(=O)CC(c3ccc(OC)cc3)C2)cc1 (stereo not given)	.	.	0.71	.	.
Cc1cc(C(=O)NN=Cc2ccc[nH]2)no1	.	.	0.63	.	.
CCCc1cc(=O)n2[nH]cc(-c3ccc(Cl)cc3)c2n1	.	.	0.35*	-5	-3
Cc1nc(N)nc(N)c1Oc1ccc(Cl)cc1	.	.	0.52*	4	-2
O=C(NNc1ccc(Cl)cc1)c1sccc1Cl	0	2	0.5*	1	4
COc1ccc(NC(=O)Nc2cccc([N+](=O)[O-])c2)cc1Cl	2	-1	0.52*	6	2
Cc1ccc(Cl)cc1NC(=O)CC(O)(C(F)(F)F)C(F)(F)F	12	11*	0.58	8	16
COc1ccc(-c2ccc(-c3noc(-c4ccccc4OC)n3)c(OC)n2)cc1	3	0	0.72	1	53*
O=C1C=C(c2ccc(Cl)c(C(F)(F)F)c2)CC(c2ccc(F)cc2)C1 (stereo not given)	.	.	0.67	.	.
SMILES	AddAB inh	E coli growth-1	E coli growth-2	phage Ecoli inh	Tat export inh
O=[N+]([O-])c1ccc(/C=C/C2=NN(c3ccccc3)C(c3ccco3)C2)o1 (stereo not given)	.	.	0.62	20*	-10
COC(=O)CC1C(C(=O)OC)ON2OC(C(=O)OC)C(C(=O)OC)C12 (stereo not given)	0	-2	0.69	4	1
Cc1cnnn1-c1ccc(C(=O)CCl)cc1	3	2	0.51*	2	-16
O=[N+]([O-])c1cccc(-c2ccc(C=NNC(=S)Nc3ccccc3)o2)c1	.	.	0.75	.	.
CCC(C(=O)NC1C(=O)N2C(C(=O)O)=C(CSc3nnc(C)s3)CSC12)c1ccccc1 (stereo not given)	0	0	0.63	4	-3
COc1cc(/C=C/C(O)=C/C(=O)/C=C/c2ccc(O)cc2)ccc1O	8	10*	.	11	4
CCCNC(=O)OCC1OC(CCON=CC(NS(=O)(=O)c2ccc(C)cc2)C(C)C=CCC(=O)OC)C=CC1Oc1ccc(OC)cc1 (stereo not given)	.	.	0.7	.	.
CC(NC1CCCCC1)=C(C#N)C(=O)NCCN1CCOCC1	.	.	0.72	.	.
Oc1c(CN2CCCCC2)cc(Br)c2cccnc12	4	1	0.17*	9	2
CCCCCCCCCCCCCCCC[n+]1ccc(C=NO)cc1	.	.	0.4*	.	.
C=CCNc1ncnc2c1[nH]c1ccccc12	2	3	0.5*	6	-10
CCC(C)C1CN=C(N)N1CCc1cc(C(F)(F)F)cc(C(F)(F)F)c1 (stereo not given)	.	.	0.64	.	.
Cc1nnc(SCC2=C(C(=O)O)N3C(=O)C(NC(=O)COc4ccccc4)C3SC2)s1 (stereo not given)	.	.	0.5*	4	-3
CC(C)(C)Nc1ncnc2sc(-c3ccccc3)cc12	3	1	0.64	6	-4
COc1cccc(C=NNC(=O)CNC(=O)c2ccc(S(=O)(=O)N3CCOCC3)cc2)c1OC	.	.	0.7	.	.
CC(=NNC(=O)c1ccn(C)n1)c1ccc(NC(=O)C2CCCC2)cc1	.	.	0.68	.	.
CN(Cc1ccccc1)C(=O)COC(=O)C1=NNC(=O)CC1	2	1	0.72	3	7
CSc1nc2cc(Oc3cccc(Cl)c3Cl)c(Cl)cc2[nH]1	1	5	0.46*	3	-19
O=C(COC(=O)C1CCN(S(=O)(=O)c2ccc3c(c2)OCCO3)CC1)NC1CCCCC1	0	3	0.68	2	2
CCN1/C(=C/C=C/c2oc3ccc4ccccc4c3[n+]2CC)Oc2ccc3ccccc3c21	11	11*	0.69	.	.
C=CCNc1ncnc2c1[nH]c1ccc(Cl)cc12	7	6	0.47*	9	-11
C=CCn1c(=O)c(C(=O)NCc2ccccc2)c(O)c2ccccc21	11	11*	0.68	10	1
Cc1cc(C(=O)NC(c2ccccc2)[C@]2(C)CC2C(C)C(=O)Nc2ccc3ccccc3c2)no1 (stereo not given in full)	.	.	0.68	.	.
COc1ccc(C2Cc3cc(O)cc(O)c3C(=O)O2)cc1O (stereo not given)	.	.	0.65	.	.
CCN1CCN(C(=S)NC(=O)c2cc(OC)c(OC)c(OC)c2)CC1	1	2	0.7	2	2
CCn1cc(C(=O)OCC(=O)NCc2ccccc2Cl)c(=O)c2ccc(C)nc21	0	3	0.51*	1	0
Nc1c(Cl)ncnc1NN=Cc1ccccn1	.	.	0.44*	.	.
O=C(CCN1CCOCC1)NNC(=S)NC(=O)c1ccc(Br)cc1	1	3	0.47*	-3	-2
CC(C)NC(=S)Nc1ccc(S(=O)(=O)Nc2ncccn2)cc1	2	1	0.69	2	-3
